GLP1R inv ag: qHTS of GLP-1 Receptor Inverse Agonists (Inhibition Mode); Glucagon-like peptide 1 receptor (Homo sapiens), P43220; 1.6% of 410,000 active; Potency, µM (doses to about 38.3 µM), hits mostly inhibitors; HEK293 GLP-1R CRE-luciferase, luminescence, 24 h; GLP-1R form is constitutively active; AID 624417, 2012; further: nearly all actives have a fitted effect of over 55% in size
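Constitutively active GLP-1R drives a cAMP-responsive luciferase in stably transfected HEK293 cells; test compounds are added after overnight (12 h) attachment and left 24 hr, and signal loss in luminescence marks inhibition.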
GLP1R cytotox: qHTS of GLP-1 Receptor Inverse Agonists: Cytotox Screen; Potency, µM (doses to about 38.3 µM), actives largely listed as inhibitors; HEK293 cAMP-luciferase reporter cells, luminescence, 24 h; AID 624418, 2012; 0.13% of 410,000 active;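 further: loss of luciferase light is scored as toxicity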
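Step one: seed cells (200 cells/uL, DMEM with 10% Nu serum, 1% pen-strep). Step two: 12-hour incubation at 37 deg C. Step three: pin 23 nL compound, incubate 24 hr. Step four: add luciferase reagent, read luminescence 12 min later.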
GLP1R ag: qHTS of GLP-1 Receptor Agonists; HEK293 GLP-1R CRE-luciferase, luminescence, 4-6 h; cells express a hypersensitive GLP-1R form; Glucagon-like peptide 1 receptor (Homo sapiens), P43220; Potency, µM (doses to about 45.6 µM), usual class: activators; 0.007% of 380,000 active
PTHR1 ag: qHTS for PTHR1 Agonists: Primary Screen; AID 743266, 2014; 0.075% of 410,000 active; Potency, µM (top dose mostly 115 µM), usual class: activators; Parathyroid hormone/parathyroid hormone-related peptide receptor (Homo sapiens), Q03431; HEK293 GP2 PTHR1 cells, GloSensor cAMP luminescence, 1 h; further: nearly all actives have a fitted effect of over 55% in size
Target sequence (Q03431 whole entry, looked up): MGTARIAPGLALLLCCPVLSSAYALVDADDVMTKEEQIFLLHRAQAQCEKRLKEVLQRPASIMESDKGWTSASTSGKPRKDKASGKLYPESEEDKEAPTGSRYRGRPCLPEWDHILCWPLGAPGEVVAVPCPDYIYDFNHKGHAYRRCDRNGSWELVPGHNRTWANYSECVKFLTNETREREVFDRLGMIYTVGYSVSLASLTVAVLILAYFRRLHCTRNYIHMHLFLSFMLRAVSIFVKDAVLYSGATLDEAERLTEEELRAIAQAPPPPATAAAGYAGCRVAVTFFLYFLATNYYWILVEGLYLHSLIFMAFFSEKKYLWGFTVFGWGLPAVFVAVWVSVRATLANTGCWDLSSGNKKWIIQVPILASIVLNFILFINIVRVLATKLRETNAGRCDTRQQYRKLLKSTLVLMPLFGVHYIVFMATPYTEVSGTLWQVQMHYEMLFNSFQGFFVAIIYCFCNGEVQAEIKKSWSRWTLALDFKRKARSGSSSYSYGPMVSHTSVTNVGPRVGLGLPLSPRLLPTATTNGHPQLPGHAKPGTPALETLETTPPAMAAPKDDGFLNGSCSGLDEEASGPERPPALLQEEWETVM
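HEK-293-derived GP2 cells expressing PTHR1 and a GloSensor cAMP reporter, 3,000/well, plated overnight, given luciferin plus IBMX (each 0.5 mM as added) for 1 h at 37 °C, then compound for 1 h at 37 °C. Luminescence was read after 15 min at room temperature.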
Numbers stand for hits; n = inactive; u = inconclusive; x = no result shown. A selection: hits, their analogues and other compounds. The true share with any hit is near 1.7%. The call rests on the fitted dose curve; in most records, active means well fitted curve in the direction sought with a large enough effect; inconclusive means small, poorly fitted or top-dose-only effect, or another doubt; inactive means no such curve, though single readings can be large; an effect the other way counts as inactive or inconclusive.

SMILES | GLP1R inv ag | GLP1R cytotox | GLP1R ag | PTHR1 ag
CCOc1ccc2oc(C(=O)NC3CCN(Cc4ccccc4)CC3)c(C)c2c1 | u | n | n | n
Cc1ccc(CSCc2nnc(SCC(=O)N3CCN(c4ccccc4)CC3)n2C)cc1 | 7.94µM | n | n | n
CC(C)/C=C1\CC/C(=C\c2ccc(N(C)C)cc2)C1=O | n | n | n | n
COc1ccc(C(=O)Nc2cc(C)on2)c(OC)c1 | n | n | n | n
O=S(=O)(c1cccc(Cl)c1Cl)N1CCN(C(=S)NCCCN2CCOCC2)CC1 | 7.1µM | n | n | n
CCOC(=O)c1cc(C)n(CC2CCC(C(=O)Nc3ccc(OC)cc3)CC2)c1C (centres undefined) | u | n | x | n
Cc1[nH]c2ccc(F)cc2c1CCN(Cc1cccnc1)C(=S)Nc1cccc(F)c1 | 10µM | n | n | n
NNC(=O)CSc1cccc2cccnc12 | n | n | n | n
COc1ccc(C2C(=O)N(C3CCCCCC3)CC(=O)N2Cc2ccc(C)cc2)cc1 (centres undefined) | n | n | x | n
COCCNC(=O)C1CCN(Cc2cc3ccccc3n2Cc2ccc(C)cc2)CC1 | 10µM | n | x | n
O=C(CN1CCN(CC(=O)Nc2ccc3c(c2)OC2(CCCCC2)O3)CC1)Nc1cccc(F)c1 | 10µM | u | n | n
Cc1cc(O)c2c(c1)OC1(C)CCC3C(C)(C)CCCC34COC2C14 (centres undefined) | x | x | n | x
CC(C)N(C(=O)CSc1nc2ccccc2n1Cc1ccc(F)cc1)C(C)C | 2.8µM | u | n | n
CC(C)CC(NC(=O)CNC(=O)C(Cc1ccc(O)cc1)NC(=O)C(CO)NC(=O)C(Cc1c[nH]c2ccccc12)NC(=O)C(Cc1cnc[nH]1)NC(=O)C1CCC(=O)N1)C(=O)NC(CCCN=C(N)N)C(=O)N1CCCC1C(=O)NCC(N)=O (centres undefined) | x | x | n | x
CCOc1ccc(C(=O)NCCc2sc(-c3ccc(OC)c(OC)c3)nc2C)cc1 | n | n | n | n
COc1ccc(C=O)cc1Cn1ccnc1 | n | n | n | n
CC(C)(C)C(=O)OCCNc1nc(-c2ccccc2)nc2ccccc12 | 13µM | u | n | n
COc1cccc(NC(=O)CN(C)C(=O)c2cc(-c3ccccc3)nc3ccccc23)c1 | u | u | n | n
COc1cccc(-c2sc3ccc(OC)cc3c2-c2ccc(OCCN3CCCC3)cc2)c1 | u | n | n | n
COc1ccc(CCN2C(=O)CN(C3CCC(C)CC3)C(=O)C2c2ccc(OC(C)C)c(OC)c2)cc1OC (centres undefined) | n | n | x | n
Cc1ccc2nc(-c3ccc(NC(=O)CNC4CC4)cc3)sc2c1 | 13µM | n | n | n
CCc1ccc(C2=NN(C(=O)OC)C(O)(C(F)(F)F)C2)cc1 (centres undefined) | 7.9µM | n | n | n
Nc1ccn([C@@H]2O[C@H](CO)[C@@H](O)[C@@H]2O)c(=O)n1 | u | n | n | n
CCC(C)n1c(SCc2ccccc2)nc2ccsc2c1=O (centres undefined) | 7.94µM | n | n | n
O=C(CC(CC(=O)c1ccccc1)c1ccccn1)c1ccccc1 | 10µM | n | n | n
SMILES | GLP1R inv ag | GLP1R cytotox | GLP1R ag | PTHR1 ag
COCCCNC(=O)C1CCN(C(=O)c2ccc(-n3ccc4ccccc43)s2)CC1 | n | n | x | n
Nc1nc(N=Nc2ccc(O)cc2)cc(=O)[nH]1 | n | 10µM | n | n
COc1ccc(C2C(C(=O)Nc3ccccc3OC)=C(C)Nc3c(C(=O)Nc4ccccc4)cnn32)c(OC)c1 (centres undefined) | u | n | x | u
COc1ccc(OC)c(NC(=O)CN(Cc2ccc(F)cc2)C2CCCCC2)c1 | 3.55µM | n | n | n
O=C(/C=C/NNC(=O)c1ccccc1)c1ccccc1 | u | 3.2µM | n | n
Cc1cccc(CN2CCc3c([nH]c4ccccc34)C2CC(C)C)n1 (centres undefined) | 11µM | n | n | n
CN(Cc1ccccc1)C(=O)C1CCN(Cc2cc3ccccc3n2Cc2ccccc2)CC1 | 10µM | n | x | n
CCC(=O)OC1C(N(C)C)CC(C)O[C@H]1O[C@H]1[C@H](C)[C@@H](O[C@H]2CC(OC)[C@@H](O)C(C)O2)[C@H](C)C(=O)O[C@@H](CC)[C@](C)(O)[C@@H](O)[C@H](C)C(=O)[C@@H](C)C[C@]1(C)O (some centres undefined) | x | x | n | x
COc1ccc(C(=O)Nc2ccc(C)cn2)c(OC)c1 | 2µM | n | n | n
O=C(NCCCN1CCOCC1)/C(=C/c1ccc(-c2cccc([N+](=O)[O-])c2)o1)NC(=O)c1ccccc1 | n | n | n | n
Cc1nn2c(N3CCOCC3)cc(C(C)C)nc2c1-c1ccccc1 | n | n | n | n
CN(C)CCNC(=O)C1CCN(Cc2cc3ccccc3n2Cc2ccccc2)CC1 | u | u | x | n
CCc1ccc(NC(=O)CC2C(=O)N(c3cccc(C)c3)C(=O)N2CCC(C)C)cc1 (centres undefined) | u | n | x | n
CCCCCCCCCCCCCCCC(=O)OCC(O)C1OC(=O)C(O)=C1O (centres undefined) | x | x | n | x
COC(=O)c1ccc(OC)c(CN2CCCN(Cc3ccc(F)cc3)S2(=O)=O)c1 | 10µM | n | n | n
Cc1ccccc1-c1nc(CN2CCC(C(=O)NC(C)C)CC2)c(C)o1 | n | n | x | n
O=C(OC1CCCCC1)c1ccc(NC(=O)C2CCCCC2)cc1 | 2.5µM | n | n | n
O=C(Nc1ccccc1Cl)N1CCC2(CC1)Oc1ccccc1C(=O)N2Cc1ccc(F)cc1 | n | n | x | n
COc1cccc(NC(=O)CSc2nc3c(sc4ccccc43)c(=O)n2CCCN2CCCC2)c1 | 10µM | u | n | u
COc1ccc(NC(=O)Cn2c(SCc3ccc(C)cc3)nc3cccnc32)c(OC)c1 | n | n | x | n
CCOC(=O)c1nc(C)nc(Sc2n[nH]c(-c3ccc(C(C)(C)C)cc3)n2)c1C | 10µM | n | n | n
CC(C)(C)OC(=O)N(Cc1ccccc1)Cc1ccccc1OCc1ccc(NC(=O)C2CCC2)cc1 | 2.8µM | n | n | n
CNCCC=C1c2ccccc2CCc2ccccc21 | 6.3µM | n | n | n
O=C(NC1CCN(Cc2ccccc2)CC1)c1ccc(Cn2c(=O)c3ccccc3n(Cc3ccc(F)cc3)c2=O)cc1 | n | n | x | n
CCc1ccc(Cn2c(CNS(=O)(=O)c3ccc(Cl)s3)nc3cccnc32)cc1 | n | n | x | n
SMILES | GLP1R inv ag | GLP1R cytotox | GLP1R ag | PTHR1 ag
Cc1c(C)n(Cc2ccc(Cl)cc2)c2ccc(C(=O)NCCN3CCOCC3)cc12 | 3.55µM | n | n | n
CC1CN(c2nc3ccccc3nc2SCC(=O)Nc2cccc(C(F)(F)F)c2)CC(C)O1 (centres undefined) | 11µM | u | n | n
Cc1ccc(-n2nc(C(=O)Nc3cccc(C#N)c3)c3c4ccccc4n(C)c3c2=O)cc1 | n | n | x | n
CN(C)c1ccc(C(CNC(=O)COc2ccc(Cl)cc2)N2CCCC2)cc1 (centres undefined) | 11µM | n | n | n
Cc1cc(C)cc(-n2c(C)nc3cc(C(=O)NCc4ccccc4Cl)ccc32)c1 | 11.2µM | u | x | n
O=C(O)c1ccc(NCc2cccnc2)c([N+](=O)[O-])c1 | n | n | n | u
CC1=CC(C)(C)Nc2ccc(Cc3ccc4c(c3)C(C)=CC(C)(C)N4)cc21 | 2.8µM | n | n | n

Screening results (PubChem BioAssay)
